Source: PubChem BioAssay (NCI)
About 83,000 compounds went through this panel and 20% of them were active in at least one assay; those are over-represented in the sample as a whole.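 For each line, cells grew in 96-well plates with the test compound present at a single concentration for 48 hours.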 A number with no mark means an inactive call. Active and inactive are the calls of the source. The calls were made as follows: active = growth percent below 10; inactive = the rest.

Columns and labels:
Experiment in all cases: NCI-60 one-dose screen, 48 h (100 = growth as untreated, 0 = no growth, -100 = all killed)
Settings in all cases: 10 µM unless noted
NCI-H226 lung = test system: NCI-H226 lung
NCI-H322M lung = test system: NCI-H322M lung
HOP-62 NSCLC = test system: HOP-62 NSCLC
NCI-H460 lung = test system: NCI-H460 lung
HOP-92 NSCLC = test system: HOP-92 NSCLC
NCI-H522 lung = test system: NCI-H522 lung
A549/ATCC NSCLC = test system: A549/ATCC NSCLC
786-0 renal = test system: 786-0 renal
COLO 205 colon = test system: COLO 205 colon
DU-145 prostate = test system: DU-145 prostate
K-562 leukemia = test system: K-562 leukemia
MALME-3M melanoma = test system: MALME-3M melanoma
MDA-MB-231 breast = test system: MDA-MB-231 breast
RXF 393 renal = test system: RXF 393 renal
SF-268 CNS = test system: SF-268 CNS
SF-539 CNS = test system: SF-539 CNS
UACC-257 melanoma = test system: UACC-257 melanoma
M14 melanoma = test system: M14 melanoma
SF-295 CNS = test system: SF-295 CNS

Compound	growth (NCI-H226 lung)	growth (NCI-H322M lung)	growth (HOP-62 NSCLC)	growth (NCI-H460 lung)	growth (HOP-92 NSCLC)	growth (NCI-H522 lung)	growth (A549/ATCC NSCLC)	growth (786-0 renal)	growth (COLO 205 colon)	growth (DU-145 prostate)	growth (K-562 leukemia)	growth (MALME-3M melanoma)	growth (MDA-MB-231 breast)	growth (RXF 393 renal)	growth (SF-268 CNS)	growth (SF-539 CNS)	growth (UACC-257 melanoma)	growth (M14 melanoma)	growth (SF-295 CNS)
CN1CCN(c2ccc(Nc3c4ccccc4nc4ccccc34)cc2)CC1	107%	120%	110%	104%	178%	99.7%	98.2%	102%	114%	111%	105%	103%	105%	110%	107%	99.6%	103%	113%	–
Cc1ccc(-c2onc3c(=O)[nH]nc(-c4ccccc4)c23)cc1	61.6%	56.9%	26.5%	–	31.8%	-19.5% (active)	–	37.1%	7.07% (active)	19.4%	14.7%	82.6%	34.9%	31.8%	48.6%	-4.93% (active)	47.3%	23.2%	23.7%
CCn1c(O)c(/C=N/NC(=O)C(C)c2ccc(CC(C)C)cc2)sc1=S (stereo unspecified)	31.1%	37.6%	22.9%	7.24% (active)	39.9%	-11.6% (active)	21.8%	17.8%	15.3%	22.1%	9.15% (active)	64.3%	35.4%	9.92% (active)	32.9%	-13.5% (active)	51.9%	6.26% (active)	15.8%
C=C(C)C(=O)Nc1ccc(NC(C)C)cc1	131%	150%	104%	139%	143%	159%	112%	96.8%	148%	133%	134%	220%	123%	29.7%	107%	100%	-7.29% (active)	101%	147%
O=C(/C=C/c1cc(CN2CCOCC2)c(O)c2ncccc12)c1cc(CN2CCOCC2)c(O)c2ncccc12	34.6%	45.5%	16%	9.34% (active)	-4.72% (active)	14.4%	2.72% (active)	24.6%	30.2%	26.9%	10.4%	38.9%	30.6%	35.3%	30.2%	15%	-6.41% (active)	31.3%	14.7%
COc1ccc(C2CC(c3ccc(Cl)cc3)=NN2/C=C2\SC(=S)N(NC(=O)Cc3ccccc3Nc3c(Cl)cccc3Cl)C2=O)cc1 (stereo unspecified)	68.8%	85%	79.1%	–	-2.84% (active)	65.7%	–	-55.2% (active)	30%	72.5%	1.36% (active)	60.5%	42.1%	66.2%	62.9%	71.1%	88.5%	65.9%	88%
O=C1Nc2cc(-c3ccc(O)cc3)ccc2/C1=C/c1ccc[nH]1	3.63% (active)	6.56% (active)	24.4%	2.66% (active)	10.8%	1.89% (active)	9.14% (active)	10.9%	13.7%	1.75% (active)	3.69% (active)	15.3%	13.2%	-27.3% (active)	21.7%	-14.6% (active)	20%	10.9%	-20.7% (active)
C=C1c2nc3ccccc3n2C=C(c2ccc(Cl)cc2)N1Cc1ccc(OC)cc1	–	101%	118%	81.3%	77.4%	57.3%	84.5%	94%	71.1%	103%	59.2%	99.3%	90.1%	77.5%	96.1%	105%	90%	81.1%	94.9%
CSc1ccc(-c2n[nH]nc2-c2cc3ccccc3s2)cc1	–	73.9%	39.2%	21%	70.3%	8.98% (active)	35%	54.7%	77.8%	74.3%	15.1%	69.4%	41.5%	75.5%	54.3%	50.2%	58.4%	16%	49.9%
Cc1cc(N2CCCCCC2)nc(NC2CCCC(Nc3ccnc4cc(Cl)ccc34)C2)n1 (stereo unspecified)	-61.3% (active)	-70.9% (active)	-83% (active)	-82.2% (active)	-82% (active)	-72% (active)	-68.3% (active)	-96.3% (active)	-80.1% (active)	-70.7% (active)	–	-89% (active)	-88.5% (active)	-81% (active)	-70% (active)	-92.1% (active)	-78.9% (active)	-86.5% (active)	-85.1% (active)
NNCCc1ccc(NC(=O)CCCc2ccc(/C=C/C(=O)NO)cc2)cc1	36%	64%	32.8%	62.8%	28.8%	16.6%	–	71.3%	71.2%	72.6%	7.74% (active)	39.4%	42.3%	63.6%	45.3%	53.3%	51.7%	61.1%	77.7%
Cc1[nH]c(-c2cc(N)ccc2Cl)c2c1C(=O)CCCC2	36.1%	40.8%	15.9%	57.3%	24.5%	16.2%	45.2%	40.1%	22.6%	66.3%	23.2%	32.4%	22%	19.6%	53.5%	25.3%	18.6%	39.3%	31.8%
CC1=NN(c2nc(-c3ccc(Cl)cc3)c(C#N)c(N3CCOCC3)n2)C(=O)C1	89.8%	101%	87%	99.1%	6.28% (active)	78.9%	101%	49.1%	104%	102%	101%	42%	91.9%	43.4%	91.1%	97.9%	99.9%	90%	103%
Cc1ccccc1COc1ccc(-c2onc(C)c2-c2ccc(Cl)cc2)cc1	57.2%	97.6%	51.6%	54.7%	72.6%	25.5%	–	75.5%	71%	77.4%	14.4%	59.8%	90.8%	70.2%	75.6%	63.5%	70.9%	32.2%	49.4%
CC1=CC(C)(C)Nc2ccc(Cc3ccc4c(c3)C(C)=CC(C)(C)N4)cc21	88.4%	113%	94.1%	–	99.7%	68%	78.5%	97.1%	125%	98.1%	114%	87.2%	86.1%	79.6%	103%	96.6%	93.7%	96.1%	139%
CSc1nc2c(c(=O)[nH]1)C1(C(=O)Nc3ccccc31)c1c(nc(SC)[nH]c1=O)N2	94.9%	92.5%	113%	–	98.8%	123%	100%	103%	109%	105%	112%	93.7%	107%	103%	98.2%	102%	104%	97.2%	103%
Cc1cc(C)nc(SC2=C(Nc3cc(Cl)ccc3O)C(=O)N(Cc3ccccc3)C2=O)n1	85.1% [30 µM]	-32% [30 µM] (active)	102% [30 µM]	97.4% [30 µM]	42.9% [30 µM]	58.6% [30 µM]	46.6% [30 µM]	83.4% [30 µM]	112% [30 µM]	95.8% [30 µM]	58.5% [30 µM]	-56.7% [30 µM] (active)	64.5% [30 µM]	58.7% [30 µM]	93.8% [30 µM]	118% [30 µM]	83.5% [30 µM]	95.2% [30 µM]	112% [30 µM]
